# High-throughput results as filed in PubChem.
# ssDAF-12 act = S. stercoralis DAF-12 activation, primary screen; HEK293 ssDAF-12/GRIP1 lit1-tk-luc reporter, luminescence; % of 3 µM dafachronic acid response; actives 1% (n = 370,000); activation, % at 6.8 µM;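 active = activation above the mean over all tested compounds plus 3 SD, cut at about 0.9% in these data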;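 note: 0% = DMSO-only wells and 100% = 3 µM delta7-dafachronic acid wells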
# NF-kB expr up = compounds increasing NF-kB expression in human neuronal cells | actives 1.6% (n = 190,000) | AID 1239 | fold change at 12.5 µM | NF-kB reporter expression; active compounds read high; in the data active = fold change above about 3.3
# hgDAF12 agonist = hgDAF-12 agonism, primary luciferase screen; HEK293 GAL4-hgDAF12 UAS-luciferase reporter, agonist luminescence; normalized to butyrate control; activation, % at 6.8 µM; actives 1.8% (n = 370,000); AID 687014;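 active = activation above a cutoff set at the mean of all screened compounds plus 3 SD, cut at about 10% in these data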;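 note: 0% = DMSO wells and 100% = sodium butyrate wells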
# hcDAF-12 act = activates DAF-12 receptor from parasite H. contortus; HEK293 hcDAF-12 lit1-tk-luc reporter, luminescence; 0% DMSO, 100% Δ7-dafachronic acid; actives 1.4% (n = 370,000); activation, % at 6.8 µM;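 active = activation above the mean of all tested compounds plus 3 SD, cut at about 5.5% in these data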;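 note: 100% = response to 3 µM Δ7-dafachronic acid high control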
# APP 5'UTR act = activates APP 5'UTR luciferase reporter; SH-SY5Y APP 5'UTR luciferase reporter, luminescence; zero percent = DMSO vehicle wells; activation, % at 2 µM; actives 1% (n = 190,000);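 active = activation above a set limit, based on mean plus 3 SD of controls, cut at about 140% in these data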
# Active calls of the source: *; nt = not tested or not shown. A selection: hits, their analogues and other compounds. The true share with any hit is near 3.4%.
SMILES,ssDAF-12 act,NF-kB expr up,hgDAF12 agonist,hcDAF-12 act,APP 5'UTR act
Cc1ccc(NC(=O)c2cc(-c3ccco3)on2)cc1C,-0.2,2.65,12.5*,1.7,8.3
Clc1ccc(-c2nc3cc(CN4CCCCC4)ccc3o2)cc1,-0.3,nt,10.9*,3.2,nt
CC(C)(C)c1csc(NC(=O)Nc2ccccc2)n1,-0.8,4.94*,12.4*,2.6,129.1
CC(C)(C)c1ccc(C(=O)/C=C2\NC(=O)CS2)cc1,0.2,6.62*,11.8*,6.1*,118.7
C=CCSc1nnc(NC(=O)C2=COCCO2)s1,0.1,nt,8.4,5.7*,nt
Oc1ccccc1-c1nnc(SCCN2CCOCC2)n1Cc1ccccc1,1.1*,1.1,0.1,6.9*,-37.4
CCc1c(C)c2cc(Cl)c(O)c(CN(C)C)c2oc1=O,-0.8,1.11,-1.2,-0.1,12.8
C[C@H](O)[C@@H]1CN2CCc3c([nH]c4cccc(-c5ccccc5)c34)[C@@H]2C[C@@H]1N(C)C(=O)c1ccco1,-1.4,nt,3.0,-1.0,nt
Cc1ccc(-c2nnc3n2N=C(c2ccc(-c4ccccc4)cc2)CS3)cc1,-2.3,nt,-0.8,-4.0,nt
CCOC(=O)c1[nH]c2ccccc2c1NC(=O)CC,0.4,1.12,4.6,6.1*,-5.3
CC(Oc1ccc(Cl)cc1Cl)c1nc(-c2ccccn2)no1 (centres undefined),-1.1,2.01,7.8,2.0,19.1
CC(=O)Nc1ccc2nc3ccccc3nc2c1,0.0,nt,5.4,3.9,nt
CC(C)=CCC/C(C)=C/CNCC(=O)N1c2ccccc2[C@]2(c3ccccc3)C[C@@H]3C(=O)N(C/C=C(\C)CCC=C(C)C)CC(=O)N3[C@H]12,-1.3,nt,-0.8,-1.2,nt
CC(OC(=O)c1cc(O)c2ccccc2c1O)C(=O)Nc1ccc(C(N)=O)cc1 (centres undefined),1.4*,nt,0.6,3.5,nt
CC1=NN(c2nc(-c3ccc(C)cc3)cs2)C(=O)C1N=Nc1ccc2ccccc2c1 (centres undefined),0.2,1.09,4.9,5.7*,-2.7
O=C(Nc1ccc(NC(=O)C2CCCCC2)nc1)c1ccccn1,-1.1,2.28,12.2*,-1.1,60.8
Cc1ccc(C)c(NC(=O)[C@@H]2CCCN2S(=O)(=O)c2cccc3cccnc23)c1,-1.5,nt,-3.8,-3.2,nt
C/C(=N\NC(N)=O)c1ccccc1,-0.9,1.23,-0.5,-0.9,-4.0
CCNC(=O)C[C@H]1CC[C@H]2[C@@H](COc3ccc(NC(=O)Nc4ccccc4)cc3C(=O)N2C)O1,-1.2,nt,-3.3,1.7,nt
COC(=O)C1=C(NC(=O)c2ccc(C)cc2)CCS1,1.9*,1.38,3.7,3.9,-5.3
COc1ccc(C(=O)OCCCN(C)C2CN(Cc3cn(Cc4ccc([N+](=O)[O-])cc4)nn3)S(=O)(=O)C2)cc1OC (centres undefined),-1.4,nt,-3.1,-0.6,nt
COc1ccc(NC2=C(NCCO)C(=O)c3ccccc3C2=O)cc1,-1.2,4.31*,3.9,2.4,32.1
Cc1ccc(S(=O)(=O)N2CCC(C(=O)NCc3cccs3)CC2)cc1,-1.5,nt,0.2,-0.4,nt
CN(C)c1ccc(NC(=O)c2ccc3nsnc3c2)cc1,-0.4,2.56,11.2*,1.9,18.1
Cn1c(Cc2cccs2)nnc1SCC(=O)Nc1ccc2c(c1)OCO2,-1.4,nt,-2.1,-1.8,nt
SMILES,ssDAF-12 act,NF-kB expr up,hgDAF12 agonist,hcDAF-12 act,APP 5'UTR act
CCOC(=O)c1[nH]c2ccccc2c1NC(C)=O,-0.2,nt,1.7,3.1,nt
CCCc1cc(C(=O)NCc2cccnc2)no1,-1.0,1.3,3.4,5.8*,1.1
CCOC(=O)c1cc2cc3ccccc3cc2[nH]1,1.0*,3.44*,9.1,4.2,118.1
S=C(N/N=C/c1ccccc1Cl)Nc1ccccc1,0.7,1.6,11.3*,3.1,48.6
CN(C)/C=C/C(=O)c1cnc(-c2ccccc2Cl)s1,-0.5,3.52*,0.3,1.8,116.4
Oc1ccc2ccccc2c1CNc1ccc2ccccc2c1,-0.4,nt,3.3,3.8,nt
O=C(Nc1ccccc1C(F)(F)F)NC1(C(=O)N2CCOCC2)CCCCC1,-0.4,nt,1.9,5.7*,nt
CNC(=O)Nc1ccccc1F,-1.2,1.33,2.6,-0.1,6.9
CC(C)(C)CC(=O)Nc1nnc(CCc2ccccc2)s1,-0.1,nt,5.3,2.1,nt
Oc1ccc(CNc2ccc(C(F)(F)F)cc2F)c2cccnc12,-0.1,nt,4.3,3.6,nt
Oc1ccc(Br)cc1-c1cc(-c2ccc(Cl)cc2)n[nH]1,0.1,1.17,6.0,4.2,4.4
CCCCOc1ccc(-c2csc(N)n2)cc1[N+](=O)[O-],-0.5,5.36*,10.8*,1.8,141.5*
